From PubChem BioAssay (Tox21) come the findings set out here.

The nature of assay [1]: qHTS RealTime-Glo MT Cell Viability Assay in HEK293 cells - 0 hour (AID 1224880). Note: top concentration of the series differs between compounds; nearly all actives have a fitted effect of over 45% in size. Summed up:
(§1)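 HEK293 cells mixed with RealTime-Glo reagents (NanoLuc plus cell-permeant prosubstrate) at 600 cells/well, preincubated 5 h at 37 C/5% CO2, then given 23 nL compound in DMSO. Nonlytic luminescence from viable cells was read at 0, 8, 16, 24, 32 and 40 h.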
On the technique in general: In qHTS, concentration-response curves come from the screen itself.

Assay [2] is described as follows: A CellTox Green Cytotoxicity Assay to monitor cytotoxicity in HEK293 cells - 32 hour (AID 1224881). Note: nearly all actives have a fitted effect of over 40% in size. Summed up:
(§2)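 HEK293 cells premixed with CellTox Green dye were seeded at 600 cells/well and left 5 h at 37 C/5% CO2 before pin transfer of 23 nL compound in DMSO. Fluorescence from dye bound to dead-cell DNA was read during 40 h treatment.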

Assay [3] is described as follows: A CellTox Green Cytotoxicity Assay to monitor cytotoxicity in HepG2 cells - 32 hour (AID 1224883). Note: nearly all actives have a fitted effect of over 50% in size. Summed up:
(§3)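 HepG2 cells were seeded together with the CellTox Green dye at 600 cells/well, left 5 h at 37 C/5% CO2, then given compounds in DMSO. Fluorescence from dye bound to dead-cell DNA was read repeatedly over 40 h of treatment at 37 C.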

The nature of assay [4]: A CellTox Green Cytotoxicity Assay to monitor cytotoxicity in HEK293 cells - 8 hour (AID 1224884). Note: nearly all actives have a fitted effect of over 35% in size. The essentials: as §2
A short description of assay [5]: qHTS RealTime-Glo MT Cell Viability Assay in HepG2 cells - 16 hour (AID 1224885). Note: nearly all actives have a fitted effect of over 50% in size. The essentials: (§4)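 Cells + NanoLuc/prosubstrate dispensed (600 cells/well) → 5 h at 37 C/5% CO2 → compounds in DMSO transferred → 40 h incubation at 37 C, luminescence read at 0, 8, 16, 24, 32, 40 h.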
Assay [6] can be described thus: qHTS RealTime-Glo MT Cell Viability Assay in HEK293 cells - 24 hour (AID 1224886). Note: top concentration of the series differs between compounds; nearly all actives have a fitted effect of over 50% in size. Summed up:
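Tox21 10K qHTS, HEK293, 600 cells/well, RealTime-Glo reagent co-dispensed with cells; 5 h preincubation, compound by pintool, 37 C, luminescence at 0–40 h.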

A short description of assay [7]: qHTS RealTime-Glo MT Cell Viability Assay in HEK293 cells - 8 hour (AID 1224887). Note: top concentration of the series differs between compounds; nearly all actives have a fitted effect of over 50% in size. Summed up:
as §1

Assay [8] in a line: A CellTox Green Cytotoxicity Assay to monitor cytotoxicity in HEK293 cells - 16 hour (AID 1224888). Note: nearly all actives have a fitted effect of over 35% in size. The essentials:
as §2

Assay [9] in a line: qHTS RealTime-Glo MT Cell Viability Assay in HepG2 cells - 0 hour (AID 1224889). Note: nearly all actives have a fitted effect of over 50% in size. The essentials: as §4
Assay [10] in a line: qHTS assay to identify small molecule antagonists of the estrogen receptor alpha (ER-alpha) signaling pathway using the BG1 cell line in the presence of 0.1 nM 17-beta-estradiol - cell viability counter screen (AID 1259241). Note: nearly all actives have a fitted effect of over 40% in size. The essentials: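 Live-cell protease activity (CellTiter-Fluor fluorescence, 30 min) was read in the same wells after VM7Luc4E2 cells had been exposed to compounds with 0.1 nM 17beta-estradiol for 22 hr at 37C.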

Assay [11] in a line: qHTS assay to identify small molecule antagonists of the androgen receptor (AR) signaling pathway using the MDA cell line in the presence of 0.5 nM R1881 - cell viability counter screen (AID 1259242). Note: nearly all actives have a fitted effect of over 45% in size. The essentials:
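MDA-kb2 cells (human breast carcinoma, stably carrying MMTV-luciferase reporter) were exposed to compounds with 0.5 nM R1881 (final) for 16 hr at 37C, 0% CO2; viability then read as live-cell protease fluorescence (CellTiter-Fluor, 30 min) in the same wells.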

Assay [12] in a line: qHTS assay to identify small molecule HDAC inhibitors (AID 1259364). Note: nearly all actives have a fitted effect of over 45% in size. Note: potency is the fitted concentration of half-maximal effect. Summed up:
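Wild-type HCT-116 cells were plated overnight, exposed to compounds for 2 h at 37 °C, then given HDAC-Glo class I/II luminogenic reagent for 30 min at room temperature before luminescence was read.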

A short description of assay [13]: qHTS assay to identify small molecule HDAC inhibitors - cell viability counter screen (AID 1259365). The essentials: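 HCT-116 (wild type), 1,500 cells/well, overnight 37C/5% CO2; compound in DMSO 2hr; CellTiter-Glo 30min RT; luminescence read.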
Assay [14] in a line: qHTS assay to identify small molecule agonists of the sonic hedgehog signaling (Shh) pathway - cell viability counter screen (AID 1259366). Note: nearly all actives have a fitted effect of over 50% in size. The essentials:
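CellTiter-Fluor fluorescence read-out, 1 hr at 37C, added after 23hr compound exposure. Cells: 3T3 Gli1-Luc, an NIH/3T3 clone with stably integrated Gli1-Luc reporter, plated 4hr before compound.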

The target in assay [15] is Androgen receptor (Homo sapiens) (UniProt P10275). Description: qHTS assay to identify small molecule antagonists of the androgen receptor (AR) signaling pathway using the MDA cell line in the presence of 0.5 nM R1881 (AID 1259243). Note: nearly all actives have a fitted effect of over 50% in size. Summed up: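 MDA-kb2 human breast carcinoma cells carrying an MMTV-luciferase reporter (AR- and GR-responsive) were plated, rested 5 hr at 37C, dosed with compounds, then stimulated with 0.5 nM R1881 (final) for 16 hr; luminescence was read after ONE-Glo.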
Androgen receptor (Homo sapiens), sequence (P10275 whole entry, looked up): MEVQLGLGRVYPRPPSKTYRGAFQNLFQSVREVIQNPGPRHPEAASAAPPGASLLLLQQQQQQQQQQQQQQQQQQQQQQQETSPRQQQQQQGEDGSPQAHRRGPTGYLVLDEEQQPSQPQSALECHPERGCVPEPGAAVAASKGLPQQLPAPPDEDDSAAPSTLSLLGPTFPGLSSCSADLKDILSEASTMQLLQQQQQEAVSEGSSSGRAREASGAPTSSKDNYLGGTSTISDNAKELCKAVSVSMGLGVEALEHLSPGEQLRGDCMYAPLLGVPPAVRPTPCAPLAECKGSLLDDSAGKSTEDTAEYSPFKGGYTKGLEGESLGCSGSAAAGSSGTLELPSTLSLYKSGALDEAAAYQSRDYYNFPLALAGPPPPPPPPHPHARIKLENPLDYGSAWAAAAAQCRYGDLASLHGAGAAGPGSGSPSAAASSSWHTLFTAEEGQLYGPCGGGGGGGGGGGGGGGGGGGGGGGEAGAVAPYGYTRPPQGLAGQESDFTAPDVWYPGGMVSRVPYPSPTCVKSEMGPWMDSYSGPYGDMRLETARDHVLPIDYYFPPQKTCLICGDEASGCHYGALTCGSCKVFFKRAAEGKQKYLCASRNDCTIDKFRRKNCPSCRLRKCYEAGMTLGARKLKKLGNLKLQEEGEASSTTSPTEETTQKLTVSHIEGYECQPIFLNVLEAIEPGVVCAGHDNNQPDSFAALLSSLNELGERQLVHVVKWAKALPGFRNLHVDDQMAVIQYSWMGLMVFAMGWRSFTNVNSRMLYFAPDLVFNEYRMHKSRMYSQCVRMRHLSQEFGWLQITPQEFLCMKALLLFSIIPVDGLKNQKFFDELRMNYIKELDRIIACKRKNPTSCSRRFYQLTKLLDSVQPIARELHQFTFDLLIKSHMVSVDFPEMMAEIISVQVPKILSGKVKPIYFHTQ

Assay [16] deals with Estrogen receptor (Homo sapiens) (UniProt P03372). Description: qHTS assay to identify small molecule antagonists of the estrogen receptor alpha (ER-alpha) signaling pathway using the BG1 cell line in the presence of 0.1 nM 17-beta-estradiol (AID 1259244). Note: nearly all actives have a fitted effect of over 50% in size. Summed up:
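VM7Luc4E2 cells (endogenous full-length ER-alpha, stable 4xERE-luciferase) were grown 5 days in phenol red-free medium with charcoal-stripped FBS, then exposed 22 h at 37C to compounds plus 0.1 nM (final) 17beta-estradiol; ONE-Glo luminescence read-out.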

A short description of assay [17]: qHTS assay to identify small molecule antagonists of the sonic hedgehog signaling (Shh) pathway - cell viability counter screen (AID 1259367). Note: nearly all actives have a fitted effect of over 55% in size. The essentials:
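NIH/3T3-derived Gli1-Luc reporter cells, 2,000/well, plated 4 hr before compound addition, then stimulated with conditioned medium for 24 hr at 37C. Viability measured in the same wells by CellTiter-Fluor fluorescence, reagent added at 23 hr for 1 hr.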

Assay [18] can be described thus: A CellTox Green Cytotoxicity Assay to monitor cytotoxicity in HepG2 cells - 8 hour (AID 1224890). Note: nearly all actives have a fitted effect of over 45% in size. The essentials:
as §3

The nature of assay [19]: A CellTox Green Cytotoxicity Assay to monitor cytotoxicity in HepG2 cells - 0 hour (AID 1224882). Note: nearly all actives have a fitted effect of over 35% in size. The essentials:
as §3

A short description of assay [20]: qHTS assay to identify small molecule phospholipidosis (PLD) inducers (AID 1259344; active = well fitted curve in the direction sought with a large enough effect; an effect the other way counts as inactive or inconclusive). Summed up:
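HepG2 cells, 900/well, treated with compound plus LipidTOX Red for 24 h at 37 C; amiodarone positive and DMSO negative controls. Fixed with paraformaldehyde/Hoechst, then high-content imaging scored LipidTOX pit count and integrated intensity per well and per cell.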

A number with no mark means an inactive call. Records with an inconclusive call do not appear. The source made the active and inactive calls. Unless noted, calls come from the whole dose curve; as a rule, active = well fitted curve in the direction sought with a large enough effect in the repeat runs; inconclusive = weak or mixed curves; inactive = no such curve, though single readings can be large; an effect the other way counts as inactive or inconclusive.

Estrogen receptor (Homo sapiens), sequence (P03372 whole entry, looked up): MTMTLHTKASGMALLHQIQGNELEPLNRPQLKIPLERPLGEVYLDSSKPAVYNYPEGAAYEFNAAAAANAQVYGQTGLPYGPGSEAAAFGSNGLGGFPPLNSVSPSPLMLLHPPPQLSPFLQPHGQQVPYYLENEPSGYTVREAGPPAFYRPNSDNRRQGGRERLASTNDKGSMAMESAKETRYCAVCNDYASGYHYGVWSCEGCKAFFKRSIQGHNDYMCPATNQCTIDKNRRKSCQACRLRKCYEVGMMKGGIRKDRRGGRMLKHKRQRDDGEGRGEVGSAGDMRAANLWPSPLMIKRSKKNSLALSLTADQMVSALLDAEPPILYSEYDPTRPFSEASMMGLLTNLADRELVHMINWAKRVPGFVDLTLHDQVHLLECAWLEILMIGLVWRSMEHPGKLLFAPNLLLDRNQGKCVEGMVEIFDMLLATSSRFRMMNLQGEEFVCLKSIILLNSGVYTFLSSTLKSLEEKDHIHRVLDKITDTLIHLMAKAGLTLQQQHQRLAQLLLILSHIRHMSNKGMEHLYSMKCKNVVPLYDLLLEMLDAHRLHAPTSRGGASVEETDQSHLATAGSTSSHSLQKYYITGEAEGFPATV

For the compound `C#CC(O)CCCCC` (configuration not stated), the outcome in assay [1], in [5], in assay [10], in [11] and in assay [13] was inactive. Further, the Potency entry in assay [2], in [3], in assay [4], in assay [6], in [7] and in assay [8] was “inactive” in each case. In addition, the Potency result in [9], in [12] and in [14] was “inactive” each time.
With `COc1cccc(Br)c1`, the result in assay [1], in assay [5], in assay [10], in assay [11], in assay [16] and in assay [13] was inactive. Also, in assay [17], the outcome was inactive. Besides, the Potency result in assay [2], in [4], in assay [6], in assay [7], in [8] and in assay [9] was “inactive” in each case. Moreover, the Potency entry in [15], in [12] and in [14] was “inactive” each time.
For `CCCCCCCCCCCCCCCCCC(=O)OCCCCCCCCCCCCCC(C)C`, the compound was called inactive in [1], in assay [5], in assay [10], in [11], in assay [16] and in [13]. Also, the compound was called inactive in [17]. Moreover, the Potency result in [2], in assay [3], in [4], in [6], in assay [7] and in assay [9] was “inactive” in each case. The Potency result in assay [18], in assay [12] and in [14] was “inactive” in each case.
With `C#CC(O)C(CC)CCCC` (configuration not stated), the outcome in assay [1], in assay [5], in assay [10], in assay [11], in assay [13] and in assay [17] was inactive. Besides, the Potency entry in assay [2], in assay [3], in assay [6], in [7], in assay [8] and in assay [9] was “inactive” throughout. The Potency entry in assay [18], in assay [15], in [12] and in assay [14] was “inactive” throughout.
Turning to `CCOC(=O)Nc1ccc2c(c1)N(C(=O)CCN1CCOCC1)c1ccccc1S2`, the compound was classed as inactive in assay [1], in assay [5], in assay [10], in [11], in assay [16] and in assay [13]. Moreover, the result in assay [17] was inactive. The Potency entry in [19], in [3], in assay [4], in assay [6], in assay [7] and in assay [8] was “inactive” each time. The Potency result in [9], in [18], in assay [15], in assay [20], in [12] and in assay [14] was “inactive” in each case.
`CCC(=O)c1cccc(Cl)c1`: the outcome in [1], in [5], in assay [10], in assay [11], in assay [13] and in assay [17] was inactive. Also, the Potency result in [2], in assay [3], in assay [4], in assay [6], in [7] and in [8] was “inactive” each time. Also, the Potency result in [9], in assay [18], in assay [12] and in assay [14] was “inactive” each time.
Consider `C1C2OC2C2C1C1CC2C2OC12` (configuration not stated), for which the call in assay [1], in assay [5], in [10], in assay [11], in [13] and in assay [17] was inactive. Also, the Potency entry in assay [2], in [3], in assay [4], in assay [6], in assay [7] and in [8] was “inactive” in each case. Moreover, the Potency entry in assay [9], in assay [18], in assay [12] and in [14] was “inactive” throughout.
`CC(C)COC(=O)c1ccccc1O`: the compound was called inactive in [1], in [5], in assay [10], in [11], in assay [16] and in [13]. Further, the result in assay [17] was inactive. Besides, the Potency result in assay [2], in assay [3], in assay [4], in assay [6], in [7] and in [8] was “inactive” throughout. Also, the Potency result in assay [12] and in [14] was “inactive” each time.
For the compound `CC(C)c1ccc2oc3nc(N)c(C(=O)O)cc3c(=O)c2c1`, the compound was classed as inactive in assay [1], in assay [5], in assay [10], in assay [11], in assay [16] and in assay [13]. Further, in assay [17], the outcome was inactive. In addition, the Potency entry in assay [19], in assay [3], in assay [4], in assay [6], in [7] and in assay [8] was “inactive” in each case. Further, the Potency entry in assay [9], in assay [18], in assay [15], in assay [20] and in assay [14] was “inactive” throughout. In assay [12], the Potency was 266 nM (active).
